Results reported in the supplement of paper PMC6658780.
Structures can show the parent of a compound that is named as a salt. ± gives the standard deviation of the averaged measurements.

Tested on: Escherichia coli ATCC BAA-2469
Test: percent growth inhibition of drug alone vs DMSO control; higher = more growth inhibition
Details: antibiotic (0.125x MIC): none (0.1% DMSO); 7 µM
Procedure: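 Prestwick drugs tested at 20 uM and 7 uM with an antibiotic at 0.125x MIC (16 mg/L when MIC >128 mg/L) against E. coli ATCC BAA-2469 (NDM-1) in CAMHB, 384-well plates, duplicate runs. Percent growth inhibition was computed from OD600 (24 h minus 0 h) relative to DMSO wells. Drug + DMSO-only wells are also given. […]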

| Structure (SMILES) | percent growth inhibition of drug alone [%] |
| --- | --- |
| Nc1ccn([C@@H]2O[C@H](CO)[C@@H](O)C2(F)F)c(=O)n1 [Gemcitabine] | 15.3 ± 12 |
| Oc1c(I)cc(Cl)c2cccnc12 [Clioquinol] | 11.8 ± 2.5 |
| CC1CS(=O)(=O)CCN1/N=C/c1ccc([N+](=O)[O-])o1 (stereo unspecified) [Nifurtimox] | 1.01 ± 1.2 |
| O=c1[nH]c(=O)n([C@H]2C[C@H](O)[C@@H](CO)O2)cc1C(F)(F)F [Trifluridine] | 4.84 ± 4.7 |
| COc1cc(NS(=O)(=O)c2ccc(N)cc2)nc(OC)n1 [Sulfadimethoxine] | -0.418 ± 1.2 |
| Cc1c(N(C)C)c(=O)n(-c2ccccc2)n1C [Amidopyrine] | 0.00227 ± 1.1 |
| Cc1cn([C@H]2C[C@H](N=[N+]=[N-])[C@@H](CO)O2)c(=O)[nH]c1=O [Zidovudine, AZT] | 102 ± 2.3 |
| C#C[C@]1(O)CC[C@H]2[C@@H]3CCC4=C(CCC(=O)C4)[C@H]3CC[C@@]21C [Norethynodrel] | 0.455 ± 0.56 |
| Oc1c(Cl)cc(Cl)c2cccnc12 [Chloroxine] | 13.1 ± 9.1 |
| NC(=O)N/N=C/c1ccc([N+](=O)[O-])o1 [Nitrofural] | 5.6 ± 7.3 |
| CC(=O)c1ccc2c(c1)N(CCCN1CCC(CCO)CC1)c1ccccc1S2 [Piperacetazine] | 0.548 ± 3.2 |
| CCCCNc1c(C(=O)OCC)c(C)nc2c1cnn2CC [Tracazolate hydrochloride] | 3.29 ± 0.5 |
| Cc1c(OCC(F)(F)F)ccnc1C[S+]([O-])c1nc2ccccc2[nH]1 (stereo unspecified) [Lansoprazole] | 2.04 ± 3.3 |
| CCCCCCCCNC(C)C(O)c1ccc(SC(C)C)cc1 (stereo unspecified) [Suloctidil] | 7.25 ± 11 |
| Clc1cccc(Cl)c1NC1=NCCN1 [Clonidine hydrochloride] | 0.913 ± 1.3 |
| O=C1c2c(O)ccc(O)c2C(=O)c2c(NCCNCCO)ccc(NCCNCCO)c21 [Mitoxantrone dihydrochloride] | 7.78 ± 5.1 |
| OCCN1CCN(CCCN2c3ccccc3Sc3ccc(C(F)(F)F)cc32)CC1 [Fluphenazine dihydrochloride] | 1.91 ± 1.5 |
| Nc1nnc(-c2cccc(Cl)c2Cl)c(N)n1 [Lamotrigine] | 2.35 ± 0.19 |
| N[C@@H]1CCCCN(c2c(F)cc3c(=O)c(C(=O)O)cn(C4CC4)c3c2Cl)C1 [Besifloxacin hydrochloride] | 3.86 ± 3.6 |
| CC(=O)OC[C@H]1O[C@@H]([S-])[C@H](OC(C)=O)[C@@H](OC(C)=O)[C@@H]1OC(C)=O.CCP(CC)CC.[Au+] [Auranofin] | 5.6 ± 2.6 |
| Cn1c(=O)c2c(ncn2C)n(C)c1=O [Caffeine] | 1.12 ± 0.78 |

Same assay, conditions: antibiotic (0.125x MIC): none (0.1% DMSO); 20 µM

| Structure (SMILES) | percent growth inhibition of drug alone [%] |
| --- | --- |
| Nc1ccn([C@@H]2O[C@H](CO)[C@@H](O)C2(F)F)c(=O)n1 [Gemcitabine] | 28.3 ± 14 |
| CC1CS(=O)(=O)CCN1/N=C/c1ccc([N+](=O)[O-])o1 (stereo unspecified) [Nifurtimox] | 1.15 ± 4.3 |
| O=c1[nH]c(=O)n([C@H]2C[C@H](O)[C@@H](CO)O2)cc1C(F)(F)F [Trifluridine] | 11.3 ± 6.5 |
| COc1cc(NS(=O)(=O)c2ccc(N)cc2)nc(OC)n1 [Sulfadimethoxine] | -0.552 ± 0.63 |
| Cc1c(N(C)C)c(=O)n(-c2ccccc2)n1C [Amidopyrine] | -1.02 ± 2.5 |
| Cc1cn([C@H]2C[C@H](N=[N+]=[N-])[C@@H](CO)O2)c(=O)[nH]c1=O [Zidovudine, AZT] | 115 ± 12 |
| C#C[C@]1(O)CC[C@H]2[C@@H]3CCC4=C(CCC(=O)C4)[C@H]3CC[C@@]21C [Norethynodrel] | 5.02 ± 3.1 |
| Oc1c(Cl)cc(Cl)c2cccnc12 [Chloroxine] | 102 ± 8 |
| NC(=O)N/N=C/c1ccc([N+](=O)[O-])o1 [Nitrofural] | 32.1 ± 18 |
| CO[C@H]1/C=C/O[C@@]2(C)Oc3c(C)c(O)c4c(O)c(c5c(nc6cc(C)ccn65)c4c3C2=O)NC(=O)/C(C)=C\C=C\[C@H](C)[C@H](O)[C@@H](C)[C@@H](O)[C@@H](C)[C@H](OC(C)=O)[C@@H]1C [Rifaximin] | 102 ± 7.8 |
| CC(=O)c1ccc2c(c1)N(CCCN1CCC(CCO)CC1)c1ccccc1S2 [Piperacetazine] | 0.302 ± 2.2 |
| CCCCNc1c(C(=O)OCC)c(C)nc2c1cnn2CC [Tracazolate hydrochloride] | -0.173 ± 5.2 |
| Cc1c(OCC(F)(F)F)ccnc1C[S+]([O-])c1nc2ccccc2[nH]1 (stereo unspecified) [Lansoprazole] | 4.77 ± 4.3 |
| CCCCCCCCNC(C)C(O)c1ccc(SC(C)C)cc1 (stereo unspecified) [Suloctidil] | 10.4 ± 16 |
| Clc1cccc(Cl)c1NC1=NCCN1 [Clonidine hydrochloride] | 3.75 ± 2.2 |
| OCCN1CCN(CCCN2c3ccccc3Sc3ccc(C(F)(F)F)cc32)CC1 [Fluphenazine dihydrochloride] | 3.64 ± 1.5 |
| Nc1nnc(-c2cccc(Cl)c2Cl)c(N)n1 [Lamotrigine] | 1.91 ± 1.2 |
| CO[C@H]1/C=C/O[C@@]2(C)Oc3c(C)c(O)c4c(O)c(c(/C=N/N5CCN(C6CCCC6)CC5)c(O)c4c3C2=O)NC(=O)/C(C)=C\C=C\[C@H](C)[C@H](O)[C@@H](C)[C@@H](O)[C@@H](C)[C@H](OC(C)=O)[C@@H]1C [Rifapentine] | 112 ± 10 |
| CC(=O)OC[C@H]1O[C@@H]([S-])[C@H](OC(C)=O)[C@@H](OC(C)=O)[C@@H]1OC(C)=O.CCP(CC)CC.[Au+] [Auranofin] | 20.1 ± 20 |
| Cn1c(=O)c2c(ncn2C)n(C)c1=O [Caffeine] | -1.35 ± 0.22 |
